# In PubChem BioAssay (Tox21):
# A number with no mark means an inactive call. Results filed as inconclusive are left out. Entries that show only a call come without a potency. The source made the active and inactive calls. Unless noted, the call rests on the fitted dose curve; in most records, active means well fitted curve in the direction sought with a large enough effect in the repeat runs; inconclusive means weak or mixed curves; inactive means no such curve, though single readings can be large; an effect the other way counts as inactive or inconclusive.
# Experiments:
# [1] = qHTS assay for small molecule agonists of the p53 signaling pathway (AID 651631; calls by dose curve; further: nearly all actives have a fitted effect of over 15% in size)
# In short: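 Readout was fluorescence from the LiveBLAzer FRET substrate, applied for 2 h at room temperature after 16 h compound exposure at 37 °C. Cells were the p53RE-bla HCT-116 line, with beta-lactamase driven by p53 response elements.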
# [2] = qHTS assay for small molecules that induce genotoxicity in human embryonic kidney cells expressing luciferase-tagged ATAD5 (AID 651632); further: nearly all actives have a fitted effect of over 15% in size
# In short: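 Reporter cells (HEK293T) express luciferase-tagged ATAD5, a protein that accumulates after DNA damage. Treat 16 hr at 37C/5% CO2, add Amplite, wait 30 min at RT, and read luminescence.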
# [3] = qHTS assay for small molecule agonists of the p53 signaling pathway - cell viability (AID 651633; calls by dose curve; further: series mostly up to about 83 µM; nearly all actives have a fitted effect of over 30% in size)
# In short: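 p53RE-bla cells, seeded at 4,000 per well and rested 5 h at 37 C/5% CO2, received compounds in DMSO for 16 h at 37 C. CellTiter-Glo was then added, and luminescence was read after 30 min at room temperature to gauge cytotoxicity.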
# [4] = qHTS assay for small molecules that induce genotoxicity in human embryonic kidney cells expressing luciferase-tagged ATAD5 - cell viability (AID 651634; calls by dose curve; further: nearly all actives have a fitted effect of over 25% in size)
# In short: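 Seeding of 2,000 HEK293T ATAD5-luciferase cells per well preceded pin-tool compound transfer. Plates sat 15.5 hr at 37C under 5% CO2, then fluorescence was read after 30 min with CellTiter-Fluor.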
# [5] = qHTS assay for small molecule disruptors of the mitochondrial membrane potential - cell viability (AID 720634; calls by dose curve;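 further: human HepG2 liver cancer cells; series mostly up to about 83 µM; nearly all actives have a fitted effect of over 20% in size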)
# In short: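 Measuring cytotoxicity alongside mitochondrial potential, the screen quantified ATP by luminescence in HepG2 cells after 1 hr compound incubation and a 30 min room-temperature CellTiter-Glo step.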
# [6] = qHTS assay for small molecule disruptors of the mitochondrial membrane potential (AID 720635); further: potency means the concentration at half of the fitted maximal effect
# In short: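 HepG2 cells (2,000/well) attached overnight at 37C, then took compound for 1 hr at 37C, 5% CO2. Mito-MPS dye was added for 30 min; fluorescence was read at 490/535 nm (monomers) and 540/590 nm (aggregates).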
# [7] = qHTS assay to test for compound auto fluorescence at 590 nm (red) in HepG2 cells (AID 720674)
# In short: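 Rose Bengal sodium served as the red fluorophore standard. HepG2 monolayers (overnight attachment, MEM with 10% FBS) were exposed to test compounds for 1 hr at 37 C and read at Ex 540/Em 590 nm.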
# [8] = qHTS assay to test for compound auto fluorescence at 535 nm (green) in HepG2 cells (AID 720675)
# [9] = qHTS assay to test for compound auto fluorescence at 460 nm (blue) in HEK293 cells (AID 720678)
# In short: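 Triamterene serves as the blue fluorophore standard. Compound signal at 405/460 nm is read in HEK293 wells (2,000 cells, 10% dialyzed FBS) after overnight treatment at 37C.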
# [10] = qHTS assay to test for compound auto fluorescence at 590 nm (red) in HEK293 cells (AID 720679)
# In short: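 We plated HEK293 cells in 10% dialyzed FBS medium, let them adhere for 4-5 hr, then added 23 nL compound. Overnight at 37C and 5% CO2 preceded fluorescence measurement at 540/590nm.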
# [11] = qHTS assay to test for compound auto fluorescence at 535 nm (green) in HEK293 cells (AID 720680)
# [12] = qHTS assay to test for compound auto fluorescence at 460 nm (blue) in HEK293 cell free culture (AID 720681)
# In short: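 Test compounds were pinned into cell-free culture medium (DMEM with 10% FBS) and fluorescence was read directly at Ex/Em 405/460 nm. Signals were expressed as fluorescence equivalents of triamterene, with DMSO vehicle as control.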
# [13] = qHTS assay to test for compound auto fluorescence at 535 nm (green) in HEK293 cell free culture (AID 720682)
# In short: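 Compounds were pin-transferred into cell-free DMEM with 10% FBS, and green fluorescence was read at excitation 485 nm and emission 535 nm. Intensities were expressed as fluorescein-equivalent values.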
# [14] = qHTS assay to test for compound auto fluorescence at 590 nm (red) in HEK293 cell free culture (AID 720683)
# In short: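 Tox21 10K library compounds were pinned into cell-free DMEM with 10% FBS and fluorescence was read at excitation 540 nm. Activity is expressed as Rose Bengal sodium equivalency.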
# [15] = qHTS assay to test for compound auto fluorescence at 590 nm (red) in HepG2 cell free culture (AID 720684)
# In short: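 Red fluorescence (540 nm excitation, 590 nm emission) was measured after compound transfer into cell-free MEM supplemented with 10% FBS. Values are equivalencies against Rose Bengal sodium.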
# [16] = qHTS assay to test for compound auto fluorescence at 460 nm (blue) in HepG2 cell free culture (AID 720685)
# In short: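 Compound (23 nL) or DMSO pinned into cell-free MEM with 10% FBS; blue fluorescence read at 405/460 nm excitation/emission, expressed as auto-fluorescence equivalency to triamterene.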
# [17] = qHTS assay to test for compound auto fluorescence at 535 nm (green) in HepG2 cell free culture (AID 720686)
# [18] = qHTS assay to test for compound auto fluorescence at 460 nm (blue) in HepG2 cells (AID 720687)
# In short: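 Cells (2,000/well in MEM with 10% FBS) attached overnight at 37 C, then were exposed to compound or DMSO for 1 hr at 37 C, 5% CO2. Fluorescence read at Ex/Em 405/460 nm, expressed as triamterene-equivalent signal.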
# [19] = target: Glucocorticoid receptor (Homo sapiens) (UniProt P04150); test: qHTS assay to identify small molecule agonists of the glucocorticoid receptor (GR) signaling pathway (AID 720691; active means well fitted activation curve with a large enough effect in the signal ratio in the repeat runs, not every such curve was filed as active; the % refers to the signal ratio)
# Chain of Glucocorticoid receptor (Homo sapiens) (P04150 whole entry, looked up): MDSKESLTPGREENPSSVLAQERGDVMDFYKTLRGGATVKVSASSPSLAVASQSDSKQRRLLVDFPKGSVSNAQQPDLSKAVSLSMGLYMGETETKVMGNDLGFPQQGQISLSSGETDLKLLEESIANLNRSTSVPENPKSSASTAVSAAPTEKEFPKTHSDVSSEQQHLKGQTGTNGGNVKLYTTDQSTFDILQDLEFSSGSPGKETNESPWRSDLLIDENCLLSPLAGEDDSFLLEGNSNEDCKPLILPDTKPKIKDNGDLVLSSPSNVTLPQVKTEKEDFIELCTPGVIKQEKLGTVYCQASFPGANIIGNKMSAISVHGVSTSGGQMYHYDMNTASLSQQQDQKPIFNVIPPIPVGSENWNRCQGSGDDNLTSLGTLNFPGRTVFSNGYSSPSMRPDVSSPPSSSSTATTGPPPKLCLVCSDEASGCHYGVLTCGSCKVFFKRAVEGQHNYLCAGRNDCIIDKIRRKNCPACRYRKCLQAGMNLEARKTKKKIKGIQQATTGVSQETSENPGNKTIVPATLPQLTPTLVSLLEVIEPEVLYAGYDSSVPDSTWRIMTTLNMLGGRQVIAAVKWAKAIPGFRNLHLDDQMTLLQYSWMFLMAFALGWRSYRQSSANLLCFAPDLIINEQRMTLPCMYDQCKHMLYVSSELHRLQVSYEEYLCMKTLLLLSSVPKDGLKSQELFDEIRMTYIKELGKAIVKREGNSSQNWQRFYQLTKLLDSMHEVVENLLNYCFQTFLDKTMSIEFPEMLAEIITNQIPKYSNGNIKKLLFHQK
# In short: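 Reporter read-out: fluorescence intensity following 2 h room-temperature LiveBLAzer B/G FRET substrate loading. Prior step: GR-bla HeLa cells held 4 h, then treated 18 h at 37 C.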
# [20] = target: Glucocorticoid receptor (Homo sapiens) (UniProt P04150); test: qHTS assay to identify small molecule antagonists of the glucocorticoid receptor (GR) signaling pathway (AID 720692; active means well fitted inhibition curve with a large enough effect in the signal ratio in the repeat runs, not every such curve was filed as active; the % refers to the signal ratio)
# In short: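 Dexamethasone (5 nM final) stimulated a stably integrated GRE-beta-lactamase reporter in HeLa cells during 18 h co-incubation with compounds; signal was quantified as fluorescence intensity of B/G FRET substrate after 2 h.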
Compound,Potency [1],Potency [2],Potency [3],Potency [4],Potency [5],Potency [6],Potency [7],Potency [8],Potency [9],Potency [10],Potency [11],Potency [12],Potency [13],Potency [14],Potency [15],Potency [16],Potency [17],Potency [18],Potency [19],Potency [20]
c1ccsc1,inactive,inactive,inactive,inactive,inactive,inactive,inactive,inactive,inactive,inactive,inactive,inactive,inactive,inactive,inactive,inactive,inactive,inactive,,
Nc1ccc(C(=O)O)c(O)c1,inactive,inactive,inactive,inactive,inactive,inactive,inactive,inactive,inactive,inactive,inactive,inactive,inactive,inactive,,inactive,inactive,inactive,inactive,inactive
CCN1C(=O)c2ccccc2C1Nc1ccc(OCCN2CCCCC2)cc1 (configuration not stated),inactive,inactive,inactive,inactive,inactive,inactive,inactive,inactive,inactive,inactive,inactive,inactive,inactive,inactive,inactive,inactive,inactive,,inactive,inactive
COc1cccc(OC)c1C(=O)O,inactive,inactive,inactive,inactive,inactive,inactive,inactive,inactive,inactive,inactive,inactive,inactive,inactive,inactive,inactive,inactive,inactive,inactive,inactive,inactive
CCCCCCCC,inactive,inactive,inactive,inactive,inactive,inactive,inactive,inactive,inactive,inactive,inactive,inactive,inactive,inactive,inactive,inactive,inactive,,inactive,inactive
c1ccc(SSc2ccccc2)cc1,inactive,inactive,inactive,inactive,inactive,inactive,inactive,inactive,inactive,inactive,inactive,inactive,inactive,inactive,,inactive,inactive,inactive,inactive,
C=CCn1c(=O)n(CC=C)c(=O)n(CC=C)c1=O,inactive,inactive,inactive,inactive,inactive,inactive,inactive,inactive,inactive,inactive,inactive,inactive,inactive,inactive,inactive,inactive,,inactive,inactive,
CC(C)(C)NSc1nc2ccccc2s1,inactive,inactive,inactive,inactive,inactive,24.8 µM (active),inactive,inactive,inactive,,inactive,inactive,inactive,inactive,inactive,inactive,,inactive,inactive,
C=Cc1ccccc1C=C,inactive,inactive,inactive,inactive,inactive,inactive,inactive,inactive,inactive,inactive,inactive,inactive,inactive,inactive,inactive,,inactive,inactive,inactive,inactive
O[C@@H]([C@H](O)[C@H](O)CBr)[C@H](O)CBr,inactive,inactive,inactive,inactive,inactive,inactive,inactive,inactive,inactive,,inactive,inactive,inactive,inactive,inactive,inactive,inactive,inactive,,
OC[C@@H](O)[C@@H](O)CO,inactive,inactive,inactive,inactive,inactive,inactive,inactive,inactive,inactive,inactive,inactive,inactive,inactive,inactive,inactive,inactive,inactive,inactive,inactive,
CCc1ccc(Br)cc1,inactive,inactive,inactive,inactive,inactive,inactive,inactive,inactive,inactive,inactive,inactive,inactive,inactive,inactive,inactive,,inactive,inactive,inactive,inactive
